# According to ChEMBL document CHEMBL3988442, “University of Dundee, Small-Polar-MMV Screening Library” (2021):
# For part of these data: Potency and affinity values are given separately.
# What was measured:
# Set-up in all cases: scale not given: direction of the effect not stated beside the values
# [1] = target: Protein translocase subunit SecA (Escherichia coli (strain K12)) (UniProt P10408); experiment: Assay to Identify E. coli SecA ATPase Inhibitors; assay type: functional; conditions: 30 µM
# Protein translocase subunit SecA (Escherichia coli (strain K12)), sequence (P10408 whole entry): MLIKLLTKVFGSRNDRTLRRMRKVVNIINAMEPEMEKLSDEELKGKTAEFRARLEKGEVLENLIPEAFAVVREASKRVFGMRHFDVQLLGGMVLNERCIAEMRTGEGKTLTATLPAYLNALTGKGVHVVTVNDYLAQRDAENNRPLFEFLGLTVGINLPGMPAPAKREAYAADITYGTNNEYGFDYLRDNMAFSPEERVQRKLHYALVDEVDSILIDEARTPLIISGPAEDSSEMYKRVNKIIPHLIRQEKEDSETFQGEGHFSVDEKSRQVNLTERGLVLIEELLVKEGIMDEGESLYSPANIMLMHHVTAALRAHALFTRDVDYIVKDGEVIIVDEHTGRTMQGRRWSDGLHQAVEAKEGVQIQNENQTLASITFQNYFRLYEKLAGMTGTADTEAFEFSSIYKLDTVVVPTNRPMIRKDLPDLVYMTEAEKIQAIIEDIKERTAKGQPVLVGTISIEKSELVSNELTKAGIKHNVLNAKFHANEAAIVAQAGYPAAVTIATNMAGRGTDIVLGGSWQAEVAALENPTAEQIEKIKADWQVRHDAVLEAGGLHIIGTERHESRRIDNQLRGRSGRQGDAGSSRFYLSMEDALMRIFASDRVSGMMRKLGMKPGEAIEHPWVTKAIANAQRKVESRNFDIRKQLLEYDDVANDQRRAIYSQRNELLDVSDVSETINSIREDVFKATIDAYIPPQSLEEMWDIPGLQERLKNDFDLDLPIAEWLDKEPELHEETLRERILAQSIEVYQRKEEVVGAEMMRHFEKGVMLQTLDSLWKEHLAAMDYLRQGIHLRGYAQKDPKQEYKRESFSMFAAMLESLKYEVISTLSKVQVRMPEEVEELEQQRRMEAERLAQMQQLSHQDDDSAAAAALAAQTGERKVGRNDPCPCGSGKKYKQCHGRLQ
# [2] = target: T1, Ubiquitin-activating enzyme e1, putative (Leishmania donovani (strain BPK282A1)) (UniProt E9BSI1); experiment: Leishmania donovani Ubiquitin Activating Enzyme (LdE1); assay type: functional; conditions: 30 µM
# T1 sequence (whole entry): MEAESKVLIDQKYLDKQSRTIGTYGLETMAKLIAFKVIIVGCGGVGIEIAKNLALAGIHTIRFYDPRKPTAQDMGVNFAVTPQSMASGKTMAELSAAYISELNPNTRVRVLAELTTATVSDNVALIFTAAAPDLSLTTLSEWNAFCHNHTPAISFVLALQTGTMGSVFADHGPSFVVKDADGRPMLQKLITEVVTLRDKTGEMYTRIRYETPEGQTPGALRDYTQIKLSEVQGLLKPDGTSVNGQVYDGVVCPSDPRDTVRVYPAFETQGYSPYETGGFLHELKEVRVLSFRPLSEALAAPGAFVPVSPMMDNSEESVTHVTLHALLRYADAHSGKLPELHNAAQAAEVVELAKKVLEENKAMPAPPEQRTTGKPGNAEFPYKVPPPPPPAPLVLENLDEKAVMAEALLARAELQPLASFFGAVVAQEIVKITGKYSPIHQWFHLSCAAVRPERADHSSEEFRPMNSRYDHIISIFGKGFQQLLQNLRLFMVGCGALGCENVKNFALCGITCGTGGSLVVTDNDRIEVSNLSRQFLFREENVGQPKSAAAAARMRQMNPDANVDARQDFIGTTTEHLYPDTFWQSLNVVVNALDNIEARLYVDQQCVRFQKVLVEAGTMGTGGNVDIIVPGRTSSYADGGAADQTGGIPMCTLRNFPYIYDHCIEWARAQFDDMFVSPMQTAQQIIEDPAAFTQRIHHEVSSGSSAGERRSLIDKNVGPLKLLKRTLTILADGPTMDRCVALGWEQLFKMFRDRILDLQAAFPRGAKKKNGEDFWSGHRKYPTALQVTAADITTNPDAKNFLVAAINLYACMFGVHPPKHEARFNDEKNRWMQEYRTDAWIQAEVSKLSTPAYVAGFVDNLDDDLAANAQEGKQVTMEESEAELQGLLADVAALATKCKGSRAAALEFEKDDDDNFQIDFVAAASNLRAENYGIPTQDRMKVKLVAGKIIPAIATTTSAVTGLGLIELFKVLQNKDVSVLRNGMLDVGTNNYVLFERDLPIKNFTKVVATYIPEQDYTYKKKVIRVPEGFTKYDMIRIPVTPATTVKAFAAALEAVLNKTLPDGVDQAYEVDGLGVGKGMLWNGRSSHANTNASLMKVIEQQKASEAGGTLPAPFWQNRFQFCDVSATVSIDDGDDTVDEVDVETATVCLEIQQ
# [3] = target: Sialic acid-binding Ig-like lectin 9 (Homo sapiens) (UniProt Q9Y336); experiment: Hs-Siglec9 ALPHAscreen SOP 20170721; conditions: 10 µM
# Sialic acid-binding Ig-like lectin 9 (Homo sapiens), sequence (Q9Y336 whole entry): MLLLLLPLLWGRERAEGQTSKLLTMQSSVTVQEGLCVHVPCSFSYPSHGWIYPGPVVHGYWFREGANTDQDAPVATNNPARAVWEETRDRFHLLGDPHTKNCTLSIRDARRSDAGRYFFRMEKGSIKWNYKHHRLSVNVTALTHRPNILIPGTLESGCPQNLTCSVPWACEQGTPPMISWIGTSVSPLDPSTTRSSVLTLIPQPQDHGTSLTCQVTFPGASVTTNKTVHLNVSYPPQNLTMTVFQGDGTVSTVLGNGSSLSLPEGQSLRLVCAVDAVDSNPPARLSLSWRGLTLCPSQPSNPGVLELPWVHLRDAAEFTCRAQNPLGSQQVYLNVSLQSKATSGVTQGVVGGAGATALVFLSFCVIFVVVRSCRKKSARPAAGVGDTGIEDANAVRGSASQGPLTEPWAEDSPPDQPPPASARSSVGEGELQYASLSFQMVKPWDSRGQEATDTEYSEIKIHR
# [4] = test system: Trypanosoma cruzi; experiment: Trypanosoma cruzi phosphomannomutase and mannose-1-phosphate guanylyltransferase assay; assay type: functional; conditions: 10 µM
# [5] = target: T2, Arginase-2, mitochondrial (Homo sapiens) (UniProt P78540); experiment: in vitro enzyme assay to detect the production of urea directly proportional to the activity of Arginase II; assay type: functional; conditions: 33.3 µM; further: in the data most compounds retested in dose-response had high values
# T2 sequence (whole entry): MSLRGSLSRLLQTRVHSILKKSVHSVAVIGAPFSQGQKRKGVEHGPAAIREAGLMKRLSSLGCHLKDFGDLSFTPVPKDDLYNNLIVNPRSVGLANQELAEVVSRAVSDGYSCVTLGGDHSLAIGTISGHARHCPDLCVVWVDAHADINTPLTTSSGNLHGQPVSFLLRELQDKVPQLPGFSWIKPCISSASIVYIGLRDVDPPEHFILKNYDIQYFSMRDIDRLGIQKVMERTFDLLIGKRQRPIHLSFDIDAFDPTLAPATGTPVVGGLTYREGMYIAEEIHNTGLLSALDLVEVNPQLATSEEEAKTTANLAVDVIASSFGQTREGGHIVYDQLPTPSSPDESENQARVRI
# [6] = target: T3, Proteasome subunit beta (Trypanosoma cruzi) (UniProt O96673); experiment: Trypanosoma cruzi proteasome chymotrypsin-like activity (TcProtChymo) assay.; further: in the data most compounds retested in dose-response had high values; assay type: functional; conditions: 9.37 µM
# T3 sequence (whole entry): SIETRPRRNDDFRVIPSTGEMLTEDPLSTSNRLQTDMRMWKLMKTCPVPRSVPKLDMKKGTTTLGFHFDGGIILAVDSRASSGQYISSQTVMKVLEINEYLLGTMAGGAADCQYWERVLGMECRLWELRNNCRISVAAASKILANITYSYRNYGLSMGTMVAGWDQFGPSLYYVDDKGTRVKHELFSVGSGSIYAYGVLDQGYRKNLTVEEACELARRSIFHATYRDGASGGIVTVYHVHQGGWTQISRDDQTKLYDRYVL
# [7] = species on record: Homo sapiens; experiment: To identify inhibition of the IFN signalling (Jak-Stat) pathway via expression of an eGFP reporter gene under the control of an IFN-stimulated response element (ISRE) containing MxA promoter.; assay type: functional; conditions: 30 µM
# [8] = target: T4, Tyrosyl-tRNA synthetase, putative (Trypanosoma cruzi (strain CL Brener)) (UniProt Q4DSP6); experiment: Trypanosoma cruzi tyrosyl tRNA synthetase (TcYRS) _High Tyrosine SOP; assay type: functional; conditions: 30 µM; further: in the data most compounds retested in dose-response had high values
# T4 sequence (whole entry): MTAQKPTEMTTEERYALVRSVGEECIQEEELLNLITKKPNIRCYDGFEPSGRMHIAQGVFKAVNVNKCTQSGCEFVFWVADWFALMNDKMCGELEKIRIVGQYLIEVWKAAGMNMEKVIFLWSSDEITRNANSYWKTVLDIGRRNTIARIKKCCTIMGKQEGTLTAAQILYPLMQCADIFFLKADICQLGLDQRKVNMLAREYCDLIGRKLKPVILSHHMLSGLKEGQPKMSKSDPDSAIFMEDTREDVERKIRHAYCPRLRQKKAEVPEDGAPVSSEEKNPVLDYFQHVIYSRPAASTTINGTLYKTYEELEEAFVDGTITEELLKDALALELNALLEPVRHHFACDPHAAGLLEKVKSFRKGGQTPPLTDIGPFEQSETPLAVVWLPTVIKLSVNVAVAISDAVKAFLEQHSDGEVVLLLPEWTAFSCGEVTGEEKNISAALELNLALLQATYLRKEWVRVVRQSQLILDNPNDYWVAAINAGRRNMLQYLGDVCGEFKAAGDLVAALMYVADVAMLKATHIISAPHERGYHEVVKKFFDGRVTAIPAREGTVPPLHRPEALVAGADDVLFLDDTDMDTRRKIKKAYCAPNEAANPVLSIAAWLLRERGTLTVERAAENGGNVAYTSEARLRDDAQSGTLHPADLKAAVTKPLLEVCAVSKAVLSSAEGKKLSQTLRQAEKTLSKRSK
# [9] = target: T4, Tyrosyl-tRNA synthetase, putative (Trypanosoma cruzi (strain CL Brener)); experiment: Trypanosoma cruzi tyrosyl tRNA synthetase (TcYRS) SOP; assay type: functional; conditions: 30 µM
# [10] = target: Chromo domain-containing protein 1 (Saccharomyces cerevisiae (strain ATCC 204508 / S288c) (Baker's yeast)) (UniProt P32657); experiment: ScCHD-1 Enzyme Inhibition Assay; assay type: functional; conditions: 30 µM; further: in the data most compounds retested in dose-response had high values
# Chromo domain-containing protein 1 (Saccharomyces cerevisiae (strain ATCC 204508 / S288c) (Baker's yeast)), sequence (P32657 whole entry, the tested form may be a part): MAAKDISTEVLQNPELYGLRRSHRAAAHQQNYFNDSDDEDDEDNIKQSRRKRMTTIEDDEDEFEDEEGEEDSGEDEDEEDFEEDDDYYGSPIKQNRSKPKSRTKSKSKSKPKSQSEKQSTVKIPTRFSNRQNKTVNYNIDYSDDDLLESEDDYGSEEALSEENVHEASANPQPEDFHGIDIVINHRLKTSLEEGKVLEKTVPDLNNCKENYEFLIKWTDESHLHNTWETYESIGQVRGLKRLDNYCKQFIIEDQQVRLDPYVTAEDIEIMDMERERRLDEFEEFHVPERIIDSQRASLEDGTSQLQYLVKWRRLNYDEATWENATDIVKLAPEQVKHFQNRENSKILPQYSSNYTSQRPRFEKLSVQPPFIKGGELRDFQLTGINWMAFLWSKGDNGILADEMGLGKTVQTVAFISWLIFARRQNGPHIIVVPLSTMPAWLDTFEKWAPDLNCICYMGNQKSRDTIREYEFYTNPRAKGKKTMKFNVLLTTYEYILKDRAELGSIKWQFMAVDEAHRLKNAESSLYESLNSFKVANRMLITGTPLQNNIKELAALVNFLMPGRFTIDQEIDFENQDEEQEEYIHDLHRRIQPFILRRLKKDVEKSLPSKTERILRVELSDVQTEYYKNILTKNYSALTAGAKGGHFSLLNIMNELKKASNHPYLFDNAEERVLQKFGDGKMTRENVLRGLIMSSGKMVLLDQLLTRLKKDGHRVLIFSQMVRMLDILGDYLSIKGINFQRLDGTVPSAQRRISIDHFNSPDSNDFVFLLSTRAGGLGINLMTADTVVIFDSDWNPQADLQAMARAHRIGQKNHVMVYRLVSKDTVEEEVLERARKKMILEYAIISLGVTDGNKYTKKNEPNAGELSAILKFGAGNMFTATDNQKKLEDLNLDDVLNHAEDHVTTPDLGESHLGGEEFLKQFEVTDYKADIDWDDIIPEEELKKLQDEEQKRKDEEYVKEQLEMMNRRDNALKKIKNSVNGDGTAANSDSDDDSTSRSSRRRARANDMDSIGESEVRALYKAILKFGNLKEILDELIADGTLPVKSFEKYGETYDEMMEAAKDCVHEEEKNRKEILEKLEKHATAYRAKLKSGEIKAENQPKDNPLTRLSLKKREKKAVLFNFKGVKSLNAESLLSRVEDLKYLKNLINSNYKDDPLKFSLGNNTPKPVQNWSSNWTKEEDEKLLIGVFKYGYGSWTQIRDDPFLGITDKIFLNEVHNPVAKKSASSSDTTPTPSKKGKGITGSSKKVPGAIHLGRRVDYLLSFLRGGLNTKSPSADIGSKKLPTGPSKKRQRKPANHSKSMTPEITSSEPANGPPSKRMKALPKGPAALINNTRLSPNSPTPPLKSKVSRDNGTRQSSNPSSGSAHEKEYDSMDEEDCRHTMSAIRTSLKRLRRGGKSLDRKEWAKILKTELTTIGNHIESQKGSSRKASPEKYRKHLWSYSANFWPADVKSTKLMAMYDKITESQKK
Compound,Percent Effect [1],Percent Effect [2],Percent Effect [3],Percent Effect [4],Percent Effect [5],Percent Effect [6],Percent Effect [7],Percent Effect [8],Percent Effect [9],Percent Effect [10]
CS(=O)(=O)N1CCC2(CC1)CC(CC(=O)NC1CC1)c1ccccc12 (stereo not given),-4.87%,9.09%,1.58%,2.04%,-3.24%,15.4%,-6.07%,4.74%,10.3%,0.815%
CC(C)c1cc(NC(=O)CN2CCC(N3CCNC3=O)CC2)on1,-2.95%,15.6%,8.63%,-6.16%,1.02%,0.877%,23.3%,5.88%,11.8%,-7.14%
COC(=O)COc1nc(CC(C)C)c2c(c1C#N)CCCC2,-4.25%,2.7%,-5.64%,-7.86%,-5.94%,10.6%,38.2%,-2.66%,4.88%,-4.12%
COCc1ncc(CN2CCC(Oc3ccccc3OC)CC2)cn1,-4.09%,2.7%,1.93%,-3.59%,3.85%,9.59%,1.55%,5.85%,14.6%,-3.8%
CN1CCCN(c2nccc(-c3c[nH]nc3C3CCCCC3)n2)CC1,2.25%,8%,-4.76%,-6.22%,1.33%,24%,23%,0.526%,2.56%,-14.2%
CCCn1nc2c(cc1=O)CN(CC(=O)Nc1ccncc1)CC2,-3.45%,10.4%,6.89%,-3.17%,2.25%,17.2%,3.95%,3.92%,11.8%,-14.2%
Cc1ccc(S(=O)(=O)N2CCC3(CC(C(=O)NCC4CC4)=NO3)C2)cc1 (stereo not given),-5.9%,6.49%,-4.73%,-4.38%,0%,18.3%,5.59%,1.58%,7.69%,-3.09%
Cc1nc(CN2CCC(N(C)Cc3noc(C4CC4)n3)C2)oc1C (stereo not given),0.865%,18.2%,0.312%,1.31%,0.205%,18.8%,12.6%,12.8%,28.2%,-10.9%
CCN(CC1CCOC1)C(=O)Nc1ccc(OC)nc1 (stereo not given),-0.796%,17.9%,-22.4%,2.35%,2.46%,18.2%,15.6%,2.39%,22.9%,-7.72%
CC(C)n1[nH]c(=O)c2c1NC(=O)CC2c1cccc(OC(F)F)c1 (stereo not given),-3.01%,2.7%,-4.26%,-8.63%,-1.75%,16.1%,27.6%,1.6%,2.44%,-5.54%
CCc1nc(C2CCCN2C(=O)C2=COCC2)no1 (stereo not given),-6.76%,0%,1.81%,-4.02%,-0.444%,-2.46%,12.2%,4.74%,-2.56%,-3.47%
CCc1nc(CN2CCCN(C(=O)CCSC)CC2)cs1,-1.79%,12.8%,-12.3%,-7.98%,6.15%,9.81%,22.8%,0.478%,18.1%,-4.21%
CCCn1nc2c(cc1=O)CN(CC(=O)Nc1nnc(C)s1)CC2,-7.9%,13%,10.3%,-3.92%,3.07%,11.8%,1.49%,2.94%,9.41%,-8.62%
COCCN1C(=O)C[C@@H]2[C@H]1CCN2C(=O)COc1ccccc1,-4.5%,6.49%,-2.28%,-3.02%,-4.86%,15.6%,-17.9%,2.63%,10.3%,-1.49%
COc1cccc(S(=O)(=O)N2CCC(O)(CN(C)C)C2)c1 (stereo not given),-2.81%,4%,-1.76%,-3.35%,4.42%,9.2%,-4%,1.06%,7.5%,-23.8%
Cc1csc(N2CCCN(C(=O)c3cnns3)CC2)n1,-2.47%,-2.67%,-0.659%,-0.803%,-1.33%,-0.255%,-0.448%,0.526%,0%,4.48%
CC(C)(C)c1nnc(CN2CCn3c(nnc3C3CC3)C2)o1,-1.7%,-2.67%,0.00454%,-2.21%,0.444%,3.14%,13.2%,0.526%,2.56%,9.52%
Cc1nc(CN2CCCC(CCNS(C)(=O)=O)C2)c[nH]1 (stereo not given),-6.15%,0%,1.08%,-0.873%,3.85%,1.71%,7.77%,3.72%,9.76%,-0.429%
COCc1cccc(NS(=O)(=O)c2cc(C(=O)O)cs2)c1,-3.18%,5.13%,-6.44%,2.91%,2.46%,8.11%,4.97%,3.35%,13.2%,-5.54%
CCc1c(C)nn(CCNC(=O)C2CCCN(C(=O)N(C)C)C2)c1C (stereo not given),-6.94%,5.41%,6.18%,2.04%,6.64%,7.36%,10.5%,5.85%,14.6%,41.1%
CCc1nc(C2CCCN2C(=O)c2ncoc2CC)no1 (stereo not given),-4.57%,7.69%,5.36%,10.6%,-4.92%,-5.38%,-5.4%,2.39%,8.43%,0.961%
Cc1nn2cccnc2c1C(=O)N1CCCC(n2ccnc2)C1 (stereo not given),0.231%,13.3%,-7.92%,-2.21%,0%,8.23%,2.09%,3.68%,12.8%,-11.1%
C[C@H]1CN(Cc2cnn(C)c2)C[C@@]12CCN(Cc1cccnc1)C2=O,-2.17%,11.7%,0.906%,-5.07%,4.57%,4.21%,23.4%,6.76%,2.5%,-3.65%
COCCOc1cccc(C(=O)N2CCCC(n3cccn3)C2)c1 (stereo not given),-3.05%,2.6%,10.5%,-0.746%,-1.84%,2.28%,7.63%,0%,4.71%,3.61%
O=C1CN(Cc2ccc(-c3ccccc3C(=O)O)cc2)CCN1,1.19%,12%,-5.14%,-4.73%,-1.33%,14.1%,27.5%,1.06%,0%,-24.4%
CCCn1[nH]cc/c1=N\C(=O)CN1CCOC(Cn2cc(C)cn2)C1 (stereo not given),-8.16%,5.33%,3.2%,3.61%,0.444%,5.85%,-3.75%,2.63%,7.69%,-5.89%
Cc1ccc(C(=O)N2CCC3(CC2)CC(N2CCCC2)C3)cc1,-4.52%,11.7%,1.16%,-0.75%,1.83%,7.12%,-12.1%,8.7%,12.5%,-4.42%
